The record followed here is PubChem BioAssay (EPA / NIEHS).

Active and inactive are the calls of the source. The calls were made as follows: active = hit-call score of the fitted dose curve at least 0.9, where 1 is the maximum; inactive = score below 0.9.

Read-out in this experiment: Matrix Metallopeptidase 1 (MMP1), MMP1 (gene 4312)
The experiment in a line: BSK_MyoF_MMP1: BioMAP Diversity Plus: MyoF Assay for Matrix Metallopeptidase 1 (MMP1) Biomarker Activity (AID 2284268). The settings on record: primary human lung fibroblasts. The procedure:
BSK_MyoF is a cell-based, multiplexed-readout assay that uses lung fibroblasts, […], with measurements taken at 24 hours after chemical dosing in a microplate: 96-well plate.BSK_MyoF_MMP1 is an assay component measured in the BSK_MyoF assay. It measures […] antibody related to regulation of gene expression using ELISA technology.Data from the assay component BSK_MyoF_MMP1 was analyzed at the endpoint, BSK_MyoF_MMP1, in the positive analysis fitting direction relative to DMSO as the negative control and baseline of activity. Using a type of binding reporter, gain or loss-of-signal activity can be used to understand protein changes. To generalize the intended target to other relatable targets, this assay endpoint is annotated to the 'protease' intended target family, where the subfamily is 'matrix metalloproteinase'.
The levels of cell surface (or secreted, indicated by the prefix "s") biomarker endpoints were measured by ELISA. Overt cytotoxicity to cells in confluent adherent cultures (all systems other than the BT system) was assessed by measuring total protein levels using sulforhodamine B (SRB) staining in parallel cultures at the time of biomarker measurements, indicated as SRB endpoints. For proliferation assays for adherent cell types, individual cell types are cultured at sub-confluence and relative cell numbers quantified by SRB staining at time points optimized for each system (48 h: 3C and CASM3C systems; 72 h: BT and HDF3CGF systems; 96 h: SAg system). SRB was performed by staining cells with 0.1% SRB after fixation with 10% TCA and reading wells at 560 nm.Viability and proliferation of PBMC (T cells) was quantified by Alamar Blue reduction for the SAg and BT systems. For PBMC viability (referred to as PBMC Cytotoxicity within the assay endpoint names), cells were plated (75,000/well in a 96-well plate) and then chemical samples added for 1 h before addition of activators, SEB and TSST-1 (20 ng/mL final concentration each). Cells were incubated for 90 h. Then, Alamar Blue (20 uL/well) (Invitrogen, Cat DAL1100) was added for 6 h, and the plates were read with a fluorescence microplate reader at 546/580 nm (excitation/emission). For PBMC proliferation, cells were plated and activated as above but incubated for only 16 h prior to addition of Alamar Blue. Plates were read after 6 h.
On to `COc1cc(Cl)c(OC)cc1N`, for which the result was inactive.
Still for that read-out and setting: the value for `C=C(C)C(=O)OCCOCCOCCOCCOC(=O)C(=C)C` was “inactive”; that for `CCCCCCCCCCCCCCCC(=O)OC/C=C(C)/C=C/C=C(C)/C=C/C1=C(C)CCCC1(C)C` was “inactive”.
`CCCCCC(C=O)=Cc1ccccc1`: the AC50 (commonly the midpoint of the concentration-response curve, whichever way the signal moves) is 28.4 µM (active).
On the same count and under the same terms, to `Clc1cc(Cl)c(-c2c(Cl)c(Cl)cc(Cl)c2Cl)cc1Cl` belongs 2.61 µM (active).
On to `CC(C)(N=C=O)c1cccc(C(C)(C)N=C=O)c1`, for which the outcome was inactive.
Consider `CC(=O)C1(C)CC2=C(CCCC2(C)C)CC1C` (stereo not drawn), for which the AC50 is 4.66 µM (active).
For `c1ccc(Oc2ccccc2)cc1`, the outcome was inactive.
Same read-out and setting: to `IC(I)I` belongs “inactive”; to `O=C1OC2(c3ccccc31)c1ccc(O)c(Br)c1Oc1c2ccc(O)c1Br`, “inactive”.
For `CCN(CC)C(=O)N(CC)CC`, the result was inactive.
With `COc1ccc(OC)c(N=Nc2c(O)ccc3ccccc23)c1`, the AC50 is 10.3 µM (active).
`O=C1OC[C@H](Cc2cccc(O)c2)[C@H]1Cc1cccc(O)c1`: the result was inactive.
As for `c1ccc2cc(Nc3ccc(Nc4ccc5ccccc5c4)cc3)ccc2c1`, the result was inactive.
On the same count and under the same terms, to `c1ccc(CCc2ccccc2)cc1` belongs “inactive”.
Consider `CCCCN(CCCC)C(=O)N(CCCC)CCCC`, for which the AC50 was 7.64 µM (active).
As for `C[C@@H]1CCN(C(=O)[C@H](CCCN=C(N)N)NS(=O)(=O)c2cccc3c2NC[C@H](C)C3)[C@@H](C(=O)O)C1`, the result was inactive.
Turning to `CCC(C)c1cc([N+](=O)[O-])cc([N+](=O)[O-])c1OC(=O)OC(C)C` (stereo not drawn), the AC50 is 20 µM (active).
In the case of `CS(=O)(=O)c1ccc(C2=C(c3ccccc3)C(=O)OC2)cc1`, the result was inactive.
On the same count and under the same terms, to `CC(=O)c1c(C)c([N+](=O)[O-])c(C(C)(C)C)c([N+](=O)[O-])c1C` belongs “inactive”.
Turning to `COc1ccc(CCN2CCC(Nc3nc4ccccc4n3Cc3ccc(F)cc3)CC2)cc1`, the AC50 is 3.79 µM (active).
For `CSCCC=O`, the outcome was inactive.
Same read-out and setting: to `C=C(C)C(=O)OCCOCCOCCOC(=O)C(=C)C` belongs “inactive”; to `C1=CC2C3C=CC(C3)C2C1` (stereo not drawn), “inactive”.
`O=C1c2ccccc2C(=O)c2c(O)ccc(O)c21`: the AC50 was 3.25 µM (active).
With `Cc1cc(CCC(=O)OCCOCCOCCOC(=O)CCc2cc(C)c(O)c(C(C)(C)C)c2)cc(C(C)(C)C)c1O`, the result was inactive.
The same measure, in the same setting: the value for `CC(C=O)Cc1ccc(C(C)(C)C)cc1` (stereo not drawn) was “inactive”; that for `CN(c1nccc(=O)[nH]1)C1CCN(c2nc3ccccc3n2Cc2ccc(F)cc2)CC1` was “inactive”.
Turning to `CN(C)C(=S)SC(=S)N(C)C`, the AC50 is 29.4 µM (active).
Still for that read-out and setting: to `CC1(C)C2=CCCC(C)(C)[C@]23CC[C@H]1C3` belongs 31.2 µM (active).
With `CC(C)(C)CC(C)(C)c1ccc(OCCOCC[N+](C)(C)Cc2ccccc2)cc1`, the outcome was inactive.
Same read-out and setting: to `CC(=O)Nc1ccc(C(=O)CCl)cc1` belongs “inactive”.
For `CN(C)C(=O)Nc1ccc(Oc2ccc(Cl)cc2)cc1`, the outcome was inactive.
On the same count and under the same terms, to `CC=Cc1ccc(OCC)c(O)c1` belongs “inactive”; to `C=C(C)[C@H]1CC=C(C)C(=O)C1`, “inactive”.
Same read-out and setting: to `CCCCOC(=O)CCCCCCCC(=O)OCCCC` belongs “inactive”.
Take `C=C(C)C(=O)OCC(CC)(COC(=O)C(=C)C)COC(=O)C(=C)C`: the AC50 is 5.25 µM (active).
Turning to `Oc1c(Cl)cc(Cl)c(Cl)c1Cc1c(O)c(Cl)cc(Cl)c1Cl`, the AC50 was 0.198 µM (active).
